Experimental findings from PubChem BioAssay (NCI) are described below.

This is part of a sample that, as a whole, favours compounds with a hit. Of some 83,000 tested, about 20% had one in any assay.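 Method: cells in 96-well plates; compound added at one concentration; 48 h incubation; percent growth measured; values under 10 scored active.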 Unmarked numbers belong to inactive results. Calls of active or inactive are those of the source.

What all share (test): NCI-60 one-dose screen, 48 h (100 = growth as untreated, 0 = no growth, -100 = all killed)
Common to all, as to details: 10 µM unless noted

For experiment [1], the system named is DU-145 prostate.
In experiment [2] the test system is K-562 leukemia.
Experiment [3] deals with MALME-3M melanoma.
Experiment [4] relates to MDA-MB-231 breast.
Experiment [5] relates to SF-268 CNS.
Experiment [6] deals with SF-295 CNS.
In experiment [7] the test system is SF-539 CNS.
The test system of experiment [8] is UACC-257 melanoma.
Experiment [9] has as its system M14 melanoma.
Experiment [10] deals with RXF 393 renal.

With `CCNc1nc(Cl)nc(NCC)n1`, the growth was 123% in [1]; 35.1% in [2]; 133% in [3]; 104% in experiment [4]; 102% in experiment [5]; 84.1% in experiment [6]. In addition, the growth was 97.2% in experiment [7], 89% in [8] and 101% in experiment [9].
In the case of `CCOC(=O)c1c(C)n(Cc2ccccc2)c2cc(CN(C)C)c(O)cc12`, the growth in experiment [1] is 79.9%; in [2], 29.3%; in experiment [3], 103%; in [10], 66.9%; in experiment [5], 82.9%; in [6], 43.6%. The growth in [7] was 57.8%; in experiment [8], 81.8%; in experiment [9], 81.3%.
Consider `Nc1ccc2c(c1)oc1ccccc12`, for which the growth in [1] was 103%; in experiment [2], 89.5%; in experiment [4], 80.2%; in experiment [10], 92.4%; in experiment [5], 83.3%; in [6] it was 102%. Moreover, the growth was 104% in [7], 92.6% in [8] and 101% in experiment [9].
Consider `C/C=C(\C)C(=O)O[C@@H]1C(O)[C@H]2OC(COC(=O)CCC(=O)CCCCCC[C@H](CCCCC)O[C@@H]3OC(C)[C@H](OC(C)=O)C(O)[C@H]3O2)[C@H]1OC(=O)/C=C/c1ccccc1` (stereo partly specified), for which the growth in experiment [1] was 22.5%; in [2], 30.2%; in [3] it was 14.9%; in [4], -5.32% (active); in experiment [5], 18.1%; in experiment [6] it was -33.6% (active). The values for the growth in [7] and in experiment [9] were -9.75% (active) and -13.1% (active), respectively.
In the case of `c1ccc(Nc2nc(-c3ccccc3)c[se]2)cc1`, the growth is 98.4% in [1]; 80.1% in experiment [2]; 78.6% in [3]; 64.3% in [4]; 95.7% in experiment [5]; 93% in experiment [6]. The growth in experiment [7] is 93.7%; in [8] it was 98.6%; in [9] it was 87.3%.
For `COC(=O)[C@@H](C)C[C@H](Cc1ccc(F)cc1)NC(=O)c1csc([C@@H](C[C@H](C(C)C)N(C)C(=O)[C@@H](NC(=O)[C@H]2CCCCN2C)C2CC2)OC(C)=O)n1`, the growth was 13.1% in experiment [1]; 9.43% (active) in experiment [2]; 55.2% in [3]; 13.3% in experiment [4]; 30.9% in [5]; 2.38% (active) in [6]. In addition, the results for the growth in [7] and in experiment [9] were -4.81% (active) and 1.41% (active), respectively.
As for `CC(=O)[O][Hg][c]1c(N)c(C)cc(C)c1F`, the growth in experiment [1] is 36.3%; in experiment [2], 5.95% (active); in experiment [3], -72.4% (active); in experiment [4], 7.24% (active); in [5], -15.5% (active); in experiment [6], 73%. The growth is 28.3% in [7], 31% in [8] and 5.84% (active) in experiment [9].
As for `N/C(=N/N=C/c1ccncc1)N[N+](=O)[O-]`, the growth in experiment [1] was 108%; in experiment [2], 90%; in experiment [3], 96.2%; in [10] it was 121%; in experiment [5] it was 102%; in experiment [6], 99.5%. For the same compound, the growth in experiment [7] was 94.3%; in [8] it was 102%; in [9], 104%.
Regarding `Cc1ccc(C(=O)NCCCOc2ccc(N)cc2Cl)cc1S(=O)(=O)F`, the growth in [1] was 107%; in experiment [2], 91.9%; in experiment [3], 87.6%; in experiment [4], 106%; in experiment [5], 102%; in experiment [6], 86.3%. Further, the growth in experiment [7] is 103%; in experiment [8], 87.1%; in experiment [9] it was 97.8%.
For `CC1(C)N=C(N)N=C(N)N1c1cccc(CCCCc2ccc(Cl)c(S(=O)(=O)F)c2)c1`, the growth in experiment [1] was 47.5%; in experiment [2], 16.4%; in [3], 56%; in [4] it was 69.8%; in [5], 35.9%; in experiment [6], 39%. Further, the growth is 19.9% in experiment [7], 33.6% in [8] and 39% in [9].
As for `ClCCN(CCCl)c1ccc(-n2cnc3c(Cl)ncnc32)cc1`, the growth in experiment [1] is 21.9%; in experiment [2] it was -2.07% (active); in experiment [4], 62.9%; in experiment [10], -57.2% (active); in experiment [5], -11.9% (active); in experiment [6], 87%. The growth in experiment [7] is 115%; in experiment [8] it was 49.7%; in experiment [9] it was 33.3%.
Regarding `CCCCCCCC(=O)OCC(=O)[C@]1(O)Cc2c(O)c3c(c(O)c2[C@@H](OC2CC(N)C(O)C(C)O2)C1)C(=O)c1c(OC)cccc1C3=O` (stereo partly specified), the growth was -100% (active) in experiment [1]; -86.7% (active) in [2]; -70.7% (active) in experiment [3]; -72.4% (active) in experiment [4]; -82.1% (active) in experiment [5]; -68.1% (active) in experiment [6]. The growth in [7] was -79.9% (active); in experiment [8], -98.2% (active); in experiment [9], -69.8% (active).
Take `COC(=O)[C@@H](C)C[C@H](Cc1ccc(F)cc1)NC(=O)c1csc([C@@H](C[C@H](C(C)C)N(C)C(=O)[C@@H](NC(=O)[C@H]2CCCCN2C)C(C)C)OC(C)=O)n1`: the growth in experiment [1] was 13.5%; in experiment [2], 8.92% (active); in [3], 47%; in experiment [4] it was 4.87% (active); in experiment [5], 27%; in [6] it was 8.69% (active). The results for the growth in experiment [7] and in experiment [9] were -6.38% (active) and -5.96% (active), respectively.
Regarding `CCCCN1CCCC[C@@H]1C(=O)N[C@H](C(=O)N(C)[C@H](CCc1nc(C(=O)N[C@@H](Cc2ccccc2)C[C@H](C)C(=O)OC)cs1)C(C)C)[C@@H](C)CC`, the growth was 79.2% in experiment [1]; 34% in experiment [2]; 48.5% in experiment [3]; 59.6% in experiment [4]; 64.4% in experiment [5]; 26.3% in experiment [6]. The growth in experiment [7] was 84%; in experiment [9], 48.6%.
Take `O=Cc1cn(Cc2ccc(Cl)cc2)c2ccccc12`: the growth in experiment [1] is 95.5%; in [2] it was 40.5%; in [3] it was 96.5%; in experiment [4] it was 96.1%; in [5], 89.6%; in [6], 46%. Also, the growth in experiment [7] was 87.4%; in experiment [8], 21.8%; in [9], 83.8%.
